Laboratory results as given in PMC9911399, “Two distinct binding modes provide the RNA-binding protein RbFox with extraordinary sequence specificity”.
Changes are numbered by the printed parent chain; changes in the protein carry UniProt numbers. Over roughly 16,000 sequences, “ka relative to ugcaugu” has its median near 0.096; the highest 2% begin near 0.35. Only a selection was taken, and the highest values are over-represented in it overall.

B1: GGUGGAC (DNA:RNA)
RNA: GGGAGACCGGAAUUCAGAUUGUCCGGUGGACUUAAAUCCCGUCGUAGCCACCA
DNA 1: CAATCTGAATTCCGGTCTCCC
DNA 2: TGGTGGCTACGACGGGATT
B2: CGCAACA (DNA:RNA)
RNA: B1 RNA with G25C, U27C, G28A, G29A, A30C, C31A
DNA 1: CAATCTGAATTCCGGTCTCCC
DNA 2: TGGTGGCTACGACGGGATT
B3: GCACAGC (DNA:RNA)
RNA: B1 RNA with G26C, U27A, G28C, G29A, A30G
DNA 1: CAATCTGAATTCCGGTCTCCC
DNA 2: TGGTGGCTACGACGGGATT
B4: GCGAUGU (DNA:RNA)
RNA: B1 RNA with G26C, U27G, G28A, G29U, A30G, C31U
DNA 1: CAATCTGAATTCCGGTCTCCC
DNA 2: TGGTGGCTACGACGGGATT
B5: CUCAAAA (DNA:RNA)
RNA: B1 RNA with G25C, G26U, U27C, G28A, G29A, C31A
DNA 1: CAATCTGAATTCCGGTCTCCC
DNA 2: TGGTGGCTACGACGGGATT
B6: UUGUUGU (DNA:RNA)
RNA: GGGAGACCGGAAUUCAGAUUGUCCUUGUUGUUUAAAUCCCGUCGUAGCCACCA
DNA 1: CAATCTGAATTCCGGTCTCCC
DNA 2: TGGTGGCTACGACGGGATT
B7: GUGUACG (DNA:RNA)
RNA: B6 RNA with U25G, U29A, G30C, U31G
DNA 1: CAATCTGAATTCCGGTCTCCC
DNA 2: TGGTGGCTACGACGGGATT
B8: GUGUGUG (DNA:RNA)
RNA: B6 RNA with U25G, U29G, G30U, U31G
DNA 1: CAATCTGAATTCCGGTCTCCC
DNA 2: TGGTGGCTACGACGGGATT
B9: GUACGUG (DNA:RNA)
RNA: B1 RNA with G26U, U27A, G28C, A30U, C31G
DNA 1: CAATCTGAATTCCGGTCTCCC
DNA 2: TGGTGGCTACGACGGGATT
B10: UCGUCGU (DNA:RNA)
RNA: B6 RNA with U26C, U29C
DNA 1: CAATCTGAATTCCGGTCTCCC
DNA 2: TGGTGGCTACGACGGGATT
B11: GUGUCCC (DNA:RNA)
RNA: B6 RNA with U25G, U29C, G30C, U31C
DNA 1: CAATCTGAATTCCGGTCTCCC
DNA 2: TGGTGGCTACGACGGGATT
B12: UUGUUUG (DNA:RNA)
RNA: B6 RNA with G30U, U31G
DNA 1: CAATCTGAATTCCGGTCTCCC
DNA 2: TGGTGGCTACGACGGGATT
B13: UUGUCGU (DNA:RNA)
RNA: B6 RNA with U29C
DNA 1: CAATCTGAATTCCGGTCTCCC
DNA 2: TGGTGGCTACGACGGGATT
B14: UCGUUUU (DNA:RNA)
RNA: B6 RNA with U26C, G30U
DNA 1: CAATCTGAATTCCGGTCTCCC
DNA 2: TGGTGGCTACGACGGGATT
B15: UCGUUUG (DNA:RNA)
RNA: B6 RNA with U26C, G30U, U31G
DNA 1: CAATCTGAATTCCGGTCTCCC
DNA 2: TGGTGGCTACGACGGGATT
B16: GUCCGUG (DNA:RNA)
RNA: B1 RNA with G26U, U27C, G28C, A30U, C31G
DNA 1: CAATCTGAATTCCGGTCTCCC
DNA 2: TGGTGGCTACGACGGGATT
B17: UUGUACG (DNA:RNA)
RNA: B6 RNA with U29A, G30C, U31G
DNA 1: CAATCTGAATTCCGGTCTCCC
DNA 2: TGGTGGCTACGACGGGATT
B18: UUAGCGG (DNA:RNA)
RNA: B6 RNA with G27A, U28G, U29C, U31G
DNA 1: CAATCTGAATTCCGGTCTCCC
DNA 2: TGGTGGCTACGACGGGATT
B19: AGAGGUC (DNA:RNA)
RNA: B1 RNA with G25A, U27A, A30U
DNA 1: CAATCTGAATTCCGGTCTCCC
DNA 2: TGGTGGCTACGACGGGATT
B20: CCAGAUU (DNA:RNA)
RNA: B1 RNA with G25C, G26C, U27A, G29A, A30U, C31U
DNA 1: CAATCTGAATTCCGGTCTCCC
DNA 2: TGGTGGCTACGACGGGATT

target: T1, RBFOX1 RRM RbFoxmut (Fox-RRM*) (Homo sapiens, UniProt Q9NWB1 109-208, R118D;E147R;N151S;E152T); assay: EMSA; HiTS-Eq, 1 nM pool, 10 min; buffer printed only for the single-RNA assays: 10 mM Tris pH 7.5, 150 mM NaCl, 3.4 mM EDTA, 0.001% NP-40, 30 C; conditions: tags: His6 N-terminal (pET28a); label: 5' 32P
T1 sequence: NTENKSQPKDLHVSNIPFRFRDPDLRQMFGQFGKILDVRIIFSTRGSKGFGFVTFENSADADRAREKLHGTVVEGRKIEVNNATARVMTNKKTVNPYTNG
In short: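 A pool of RNA with 7 randomized nucleotides, 5′-radiolabelled and with DNA-annealed flanks, was equilibrated at 1 nM for 10 min in 50 µL with purified RbFox RRM, wild type or mutant, across increasing protein concentrations. Free RNA was separated by 8% native PAGE, excised, reverse-transcribed, barcoded by PCR and sequenced. Relative association constants were obtained from read-count changes of each RNA species versus the control reaction and normalised to the cognate motif.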

Binder	binding signal
B1	0.0584 KA relative to UGCAUGU
B2	0.102 KA relative to UGCAUGU
B3	0.0832 KA relative to UGCAUGU
B4	0.151 KA relative to UGCAUGU
B5	0.0819 KA relative to UGCAUGU
B6	0.21 KA relative to UGCAUGU
B7	0.441 KA relative to UGCAUGU
B8	0.532 KA relative to UGCAUGU
B9	0.188 KA relative to UGCAUGU
B10	0.109 KA relative to UGCAUGU
B11	0.101 KA relative to UGCAUGU
B12	0.709 KA relative to UGCAUGU
B13	0.132 KA relative to UGCAUGU
B14	0.0973 KA relative to UGCAUGU
B15	0.396 KA relative to UGCAUGU
B16	0.146 KA relative to UGCAUGU
B17	0.261 KA relative to UGCAUGU
B18	0.0965 KA relative to UGCAUGU
B19	0.108 KA relative to UGCAUGU
B20	0.0808 KA relative to UGCAUGU
